Assay [1] can be described thus: ATG_XTT_Cytotoxicity_XSP1: Cytotoxicity Assessment in the Attagene TRANS-FACTORIAL Multi-Species (XSP1) HepG2 Assay (AID 2283810). In outline:
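XTT viability readout taken at 24 hours post-dosing in HepG2 liver cells co-treated with 3 nM 6-alpha-fluorotestosterone. Signal loss relative to DMSO controls reflects cytotoxicity.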

Assay [2] is described as follows: ATG_M_06_XSP2: Attagene TRANS-FACTORIAL Multi-Species (XSP2) HepG2 Assay for M06 Transcription Factor (Internal Marker) (AID 2283811).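 Further: hits are increases in signal above the DMSO baseline.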 In outline:
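HepG2 cells transiently transfected with GAL4-UAS multi-reporter constructs, dosed 24 h with 3 nM 6-alpha-fluorotestosterone plus 1.5 nM norgestrel present to stimulate androgen receptor. Reporter mRNA quantified by RT-PCR, 6-FAM labelling, HpaI digestion and capillary electrophoresis; gain-of-signal fitted versus DMSO baseline.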

For assay [3], the system named is turtle Estrogen Receptor (ERa), gene 101933533. Description: ATG_trERa_XSP2: Attagene TRANS-FACTORIAL Multi-Species (XSP2) HepG2 Assay for turtle Estrogen Receptor (ERa) (AID 2283812).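 Further: human HepG2 liver cells transiently expressing turtle ERa-Gal4 chimeric receptor; actives raise reporter signal above DMSO so AC50 reflects agonist activity.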 An outline of the steps:
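HepG2 cells transiently transfected with GAL4-UAS reporter units expressing turtle ERa-Gal4 chimera. Reporter mRNA measured after 24 h dosing by RT-PCR, fluorescent labelling and capillary electrophoresis; gain of signal fitted versus DMSO.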

For assay [4], the target named is zebrafish Estrogen Receptor (ER1), esr1 (gene 259252) (UniProt P57717). Briefly: ATG_zfER1_XSP2: Attagene TRANS-FACTORIAL Multi-Species (XSP2) HepG2 Assay for zebrafish Estrogen Receptor (ER1) (AID 2283816). An outline of the steps: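 HepG2 cells transiently transfected with a GAL4-UAS reporter and a chimeric zebrafish ER1-Gal4 construct, dosed 24 h. Reporter mRNA quantified by RT-PCR, labelling, HpaI digestion and capillary electrophoresis, relative to DMSO.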

The subject of assay [5] is zebrafish Estrogen Receptor (ER2a), gene 317734. Briefly: ATG_zfER2a_XSP2: Attagene TRANS-FACTORIAL Multi-Species (XSP2) HepG2 Assay for zebrafish Estrogen Receptor (ER2a) (AID 2283818).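 Further: hits raise reporter mRNA so AC50 reflects activation of zebrafish ER2a.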 An outline of the steps:
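HepG2 cells transiently transfected with GAL4-UAS reporter units and chimeric zebrafish ER2a-Gal4, exposed 24 h; medium contains 3 nM 6-alpha-fluorotestosterone and 1.5 nM norgestrel. Reporter mRNA quantified by RT-PCR, HpaI digestion, capillary electrophoresis; gain versus DMSO.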

Assay [6] has as its system zebrafish Estrogen Receptor (ER2b), gene 317733. Briefly: ATG_zfER2b_XSP2: Attagene TRANS-FACTORIAL Multi-Species (XSP2) HepG2 Assay for zebrafish Estrogen Receptor (ER2b) (AID 2283823).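 Further: fitted upward as reporter gain over DMSO so potency reflects activation.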 In outline: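 Transfect HepG2 with GAL4-UAS reporter constructs; dose chemicals, 24 h; isolate RNA, RT-PCR, FAM-label, HpaI digest; capillary electrophoresis. Gain-of-signal vs DMSO.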

For assay [7], the system named is frog Estrogen Receptor (ER2), gene 100174814. Briefly: ATG_frER2_XSP2: Attagene TRANS-FACTORIAL Multi-Species (XSP2) HepG2 Assay for frog Estrogen Receptor (ER2) (AID 2283828). An outline of the steps: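 Human liver HepG2, transient MRTU transfection (TRANS format, exogenous NR–Gal4). 24 h cpd exposure. Total RNA → RT → PCR → FAM label → HpaI cut → CE. Positive direction vs DMSO.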

Assay [8] has as its target Peroxisome proliferator-activated receptor gamma (Homo sapiens) (UniProt P37231). Description: ATG_hPPARg_XSP2: Attagene TRANS-FACTORIAL Multi-Species (XSP2) HepG2 Assay for human Peroxisome Proliferator-activated Receptor gamma (PPARg) (AID 2283829).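 Further: actives raise reporter mRNA above DMSO so AC50 reflects PPARg activation.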 An outline of the steps: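 Transient MRTU transfection, HepG2; TRANS format (exogenous NR-Gal4 chimeras). 24 h chemical exposure with 3 nM 6-alpha-fluorotestosterone and 1.5 nM norgestrel present. Readout: reporter mRNA via RT-PCR/CE fluorescence, up-direction vs DMSO.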

Assay [9] addresses chicken Estrogen Receptor (ERa), ESR1 (gene 396099) (UniProt P06212). Description: ATG_chERa_XSP2: Attagene TRANS-FACTORIAL Multi-Species (XSP2) HepG2 Assay for chicken Estrogen Receptor (ERa) (AID 2283817).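 Further: actives raise reporter signal above DMSO so AC50 reflects ER activation.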 An outline of the steps: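 HepG2 cells transiently transfected with multiplexed GAL4-UAS reporter units expressing chimeric chicken ERa-Gal4; 24 h compound exposure. Reporter mRNA measured by RT-PCR with 6-FAM labelling, HpaI digestion and capillary electrophoresis; gain-of-signal fitted versus DMSO.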

Assay [10] has as its system frog Estrogen Receptor (ER), gene 398734. Briefly: ATG_frER1_XSP2: Attagene TRANS-FACTORIAL Multi-Species (XSP2) HepG2 Assay for frog Estrogen Receptor (ER) (AID 2283821).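 Further: hits raise reporter mRNA above DMSO baseline so potency means agonist or activator.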 An outline of the steps:
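HepG2, transient MRTU transfection, chimeric NR-GAL4/UAS reporters; 24 h compound exposure, 24-well. Readout: reporter mRNA via RT-PCR + capillary electrophoresis, fluorescence. Positive fit vs DMSO baseline.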

Assay [11] addresses mouse Peroxisome Proliferator-activated Receptor gamma (PPARg), Pparg (gene 19016) (UniProt P37238). Description: ATG_mPPARg_XSP2: Attagene TRANS-FACTORIAL Multi-Species (XSP2) HepG2 Assay for mouse Peroxisome Proliferator-activated Receptor gamma (PPARg) (AID 2283830).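 Further: hits are gains in reporter mRNA above DMSO so AC50 marks activation.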 In outline:
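HepG2 cells transiently transfected with GAL4-UAS reporter units for chimeric NR-Gal4 proteins including mouse PPARg, exposed 24 h; medium contained 3 nM 6-alpha-fluorotestosterone and 1.5 nM norgestrel. Reporter mRNA quantified by RT-PCR, HpaI digestion and capillary electrophoresis, vs DMSO.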

The target of assay [12] is Nuclear receptor subfamily 1 group I member 2 (Mus musculus) (UniProt O54915). Description: ATG_mPXR_XSP2: Attagene TRANS-FACTORIAL Multi-Species (XSP1) HepG2 Assay for mouse Pregnane X Receptor (PXR) (AID 2283831). An outline of the steps: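 Transient HepG2 transfection, multiplexed GAL4-UAS reporters, NR-GAL4 chimeras. 24 h compound exposure. Readout: reporter mRNA, RT-PCR, fluorescent capillary electrophoresis; positive direction vs DMSO baseline.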

The nature of assay [13]: ATG_M_19_XSP2: Attagene TRANS-FACTORIAL Multi-Species (XSP2) HepG2 Assay for M32 Transcription Factor (Internal Marker) (AID 2283822). An outline of the steps:
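Internal background marker in a multi-species nuclear receptor TRANS panel: transfected HepG2 cells exposed 24 h, with 3 nM 6-alpha-fluorotestosterone and 1.5 nM norgestrel present. Readout is RT-PCR of reporter transcripts resolved by capillary electrophoresis, gain-of-signal versus DMSO.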

In assay [14] the target is Estrogen receptor beta (Homo sapiens) (UniProt Q92731). Description: ATG_hERb_XSP2: Attagene TRANS-FACTORIAL Multi-Species (XSP2) HepG2 Assay for human Estrogen Receptor (ERb) (AID 2283813).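 Further: actives raise reporter mRNA above DMSO so AC50 reflects agonist induction.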 An outline of the steps: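 HepG2 cells transiently transfected with GAL4-UAS reporter units and chimeric human ERb-Gal4, 24 h exposure. Reporter mRNA quantified by RT-PCR with FAM labelling, HpaI digestion and capillary electrophoresis; gain of signal versus DMSO.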

In assay [15] the target is GAL4 Transcription Factor (Internal Marker), GAL4 (gene 855828) (UniProt P04386). Briefly: ATG_GAL4_XSP2: Attagene TRANS-FACTORIAL Multi-Species (XSP2) HepG2 Assay for GAL4 Transcription Factor (Internal Marker) (AID 2283814).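 Further: GAL4 reporter mRNA background control in MRTU transfected cells not a receptor target.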 In outline:
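HepG2 cells transiently transfected with GAL4-UAS reporter units, stimulated with 3 nM 6-alpha-fluorotestosterone plus 1.5 nM norgestrel, dosed 24 h. Reporter mRNA by RT-PCR/capillary electrophoresis; gain-of-signal fit versus DMSO, background control.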

In assay [16] the test system is turtle Androgen Receptor (AR), gene 101947425. Description: ATG_trAR_XSP2: Attagene TRANS-FACTORIAL Multi-Species (XSP2) HepG2 Assay for turtle Androgen Receptor (AR) (AID 2283815).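 On AC50: potency for gain of reporter signal meaning activation above DMSO baseline.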 In outline:
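HepG2 cells transiently transfected with GAL4-UAS reporter units for chimeric NR-Gal4 receptors; 24 h dosing in presence of 3 nM 6-alpha-fluorotestosterone and 1.5 nM norgestrel. Reporter mRNA by RT-PCR and capillary electrophoresis, gain of signal versus DMSO.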

In assay [17] the test system is chicken Androgen Receptor (AR), gene 422165. Briefly: ATG_chAR_XSP2: Attagene TRANS-FACTORIAL Multi-Species (XSP2) HepG2 Assay for chicken Androgen Receptor (AR) (AID 2283819).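 Further: hits raise reporter mRNA above DMSO so potency is for activation.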 An outline of the steps: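 HepG2 cells transiently transfected with chicken AR–GAL4 chimeric reporter constructs, stimulated with 3 nM 6-alpha-fluorotestosterone plus 1.5 nM norgestrel, dosed 24 h. Reporter mRNA quantified by RT-PCR and capillary electrophoresis; gain of signal fitted versus DMSO.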

Assay [18] relates to frog Androgen Receptor (AR), gene 399456. Description: ATG_frAR_XSP2: Attagene TRANS-FACTORIAL Multi-Species (XSP2) HepG2 Assay for frog Androgen Receptor (AR) (AID 2283824).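 Further: actives raise reporter signal above DMSO so AC50 reflects agonist-like induction.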 In outline:
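HepG2 cells transiently transfected with GAL4-UAS reporter units and frog (Xenopus laevis) AR-Gal4 chimera; reporter mRNA measured 24 h after dosing by RT-PCR and capillary electrophoresis. Gain of signal fitted relative to DMSO baseline.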

For assay [19], the system named is zebrafish Androgen Receptor (AR), gene 100005148. Briefly: ATG_zfAR_XSP2: Attagene TRANS-FACTORIAL Multi-Species (XSP2) HepG2 Assay for zebrafish Androgen Receptor (AR) (AID 2283825).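 Further: hits raise reporter mRNA above DMSO so AC50 reflects agonist-type gain.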 In outline: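 Zebrafish AR–GAL4 chimera transiently expressed with GAL4-UAS reporter in HepG2 cells, co-stimulated with 3 nM 6-alpha-fluorotestosterone and 1.5 nM norgestrel; 24 h dosing, reporter mRNA read by RT-PCR/capillary electrophoresis versus DMSO.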

In assay [20] the target is Estrogen receptor (Homo sapiens) (UniProt P03372). Briefly: ATG_hERa_XSP2: Attagene TRANS-FACTORIAL Multi-Species (XSP2) HepG2 Assay for human Estrogen Receptor (ERa) (AID 2283827). In outline:
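HepG2 cells transiently transfected with multiplexed GAL4-UAS reporters driven by chimeric receptor-Gal4 proteins, dosed 24 h with 3 nM 6-alpha-fluorotestosterone and 1.5 nM norgestrel present. Reporter mRNA by RT-PCR and capillary electrophoresis; gain-of-signal fit versus DMSO.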

“And” between values parts separate entries of the source, which are not always exact repeats. Equal entries are not always repeated. Results filed as inconclusive are left out. A structure can be active in one record and inactive in another. The source made the active and inactive calls. How the source made its calls: active means hit-call score of the fitted dose curve at least 0.9, where 1 is the maximum; inconclusive means response in the unintended direction; inactive means score below 0.9.

Chain of Estrogen receptor (Homo sapiens) (P03372 whole entry, looked up, the tested form may be a part): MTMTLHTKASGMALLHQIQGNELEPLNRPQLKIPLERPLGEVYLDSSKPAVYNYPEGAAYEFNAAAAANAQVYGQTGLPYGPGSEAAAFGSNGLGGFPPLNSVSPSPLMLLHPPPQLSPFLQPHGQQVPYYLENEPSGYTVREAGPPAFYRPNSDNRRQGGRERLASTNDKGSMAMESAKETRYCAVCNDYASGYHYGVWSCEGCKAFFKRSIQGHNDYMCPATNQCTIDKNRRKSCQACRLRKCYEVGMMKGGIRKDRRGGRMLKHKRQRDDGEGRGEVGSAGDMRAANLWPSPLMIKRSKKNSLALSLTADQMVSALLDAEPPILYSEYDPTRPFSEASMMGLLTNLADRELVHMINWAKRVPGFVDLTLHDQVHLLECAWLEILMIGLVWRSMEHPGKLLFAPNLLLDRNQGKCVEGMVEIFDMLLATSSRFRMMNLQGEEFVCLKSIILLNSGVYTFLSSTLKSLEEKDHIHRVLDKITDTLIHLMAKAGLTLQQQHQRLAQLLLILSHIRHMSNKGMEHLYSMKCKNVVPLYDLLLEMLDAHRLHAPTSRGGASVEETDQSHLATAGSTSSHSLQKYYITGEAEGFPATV
Chain of chicken Estrogen Receptor (ERa), ESR1 (gene 396099) (P06212 whole entry, looked up, the tested form may be a part): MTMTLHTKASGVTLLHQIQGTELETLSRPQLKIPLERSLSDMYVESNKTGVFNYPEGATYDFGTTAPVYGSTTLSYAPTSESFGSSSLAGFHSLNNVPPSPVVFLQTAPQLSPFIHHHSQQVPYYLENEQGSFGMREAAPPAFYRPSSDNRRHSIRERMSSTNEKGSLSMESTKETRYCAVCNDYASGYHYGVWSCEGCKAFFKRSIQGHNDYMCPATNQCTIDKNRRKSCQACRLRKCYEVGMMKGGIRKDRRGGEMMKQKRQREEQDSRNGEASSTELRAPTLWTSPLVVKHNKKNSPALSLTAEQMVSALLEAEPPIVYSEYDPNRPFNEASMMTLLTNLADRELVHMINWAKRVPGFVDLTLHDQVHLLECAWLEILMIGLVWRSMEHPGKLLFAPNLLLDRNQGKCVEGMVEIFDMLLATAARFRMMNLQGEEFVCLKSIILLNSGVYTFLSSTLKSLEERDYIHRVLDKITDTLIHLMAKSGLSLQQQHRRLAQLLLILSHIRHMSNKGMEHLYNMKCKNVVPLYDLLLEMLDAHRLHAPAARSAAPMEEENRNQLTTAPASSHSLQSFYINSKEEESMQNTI
Chain of Peroxisome proliferator-activated receptor gamma (Homo sapiens) (P37231 whole entry, looked up, the tested form may be a part): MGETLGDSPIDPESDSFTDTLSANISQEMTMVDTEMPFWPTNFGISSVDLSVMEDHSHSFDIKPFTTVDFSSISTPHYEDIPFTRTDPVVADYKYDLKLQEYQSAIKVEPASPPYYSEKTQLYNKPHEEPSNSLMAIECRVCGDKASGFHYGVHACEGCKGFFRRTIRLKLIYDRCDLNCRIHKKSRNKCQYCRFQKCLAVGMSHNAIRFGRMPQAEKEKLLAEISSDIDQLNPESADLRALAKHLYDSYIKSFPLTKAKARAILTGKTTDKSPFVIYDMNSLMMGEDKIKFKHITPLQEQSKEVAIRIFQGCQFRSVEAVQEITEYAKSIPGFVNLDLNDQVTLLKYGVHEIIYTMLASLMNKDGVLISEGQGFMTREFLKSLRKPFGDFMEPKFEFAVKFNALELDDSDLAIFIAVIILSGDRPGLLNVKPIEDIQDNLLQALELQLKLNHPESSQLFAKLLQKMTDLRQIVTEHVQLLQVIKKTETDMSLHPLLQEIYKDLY
Chain of mouse Peroxisome Proliferator-activated Receptor gamma (PPARg), Pparg (gene 19016) (P37238 whole entry, looked up, the tested form may be a part): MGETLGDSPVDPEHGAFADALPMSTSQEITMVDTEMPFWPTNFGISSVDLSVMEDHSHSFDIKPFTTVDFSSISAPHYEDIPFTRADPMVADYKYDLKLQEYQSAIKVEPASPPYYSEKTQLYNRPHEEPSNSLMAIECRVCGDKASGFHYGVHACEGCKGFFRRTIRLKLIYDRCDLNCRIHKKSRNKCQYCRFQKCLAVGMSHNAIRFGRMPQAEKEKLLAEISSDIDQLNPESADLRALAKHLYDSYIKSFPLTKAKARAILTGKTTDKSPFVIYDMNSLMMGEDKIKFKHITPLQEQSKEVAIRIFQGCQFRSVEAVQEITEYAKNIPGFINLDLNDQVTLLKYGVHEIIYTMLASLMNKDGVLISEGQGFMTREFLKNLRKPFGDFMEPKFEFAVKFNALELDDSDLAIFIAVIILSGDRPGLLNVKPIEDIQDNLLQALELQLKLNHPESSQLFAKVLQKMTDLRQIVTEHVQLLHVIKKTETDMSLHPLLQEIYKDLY
Chain of GAL4 Transcription Factor (Internal Marker), GAL4 (gene 855828) (P04386 whole entry, looked up, the tested form may be a part): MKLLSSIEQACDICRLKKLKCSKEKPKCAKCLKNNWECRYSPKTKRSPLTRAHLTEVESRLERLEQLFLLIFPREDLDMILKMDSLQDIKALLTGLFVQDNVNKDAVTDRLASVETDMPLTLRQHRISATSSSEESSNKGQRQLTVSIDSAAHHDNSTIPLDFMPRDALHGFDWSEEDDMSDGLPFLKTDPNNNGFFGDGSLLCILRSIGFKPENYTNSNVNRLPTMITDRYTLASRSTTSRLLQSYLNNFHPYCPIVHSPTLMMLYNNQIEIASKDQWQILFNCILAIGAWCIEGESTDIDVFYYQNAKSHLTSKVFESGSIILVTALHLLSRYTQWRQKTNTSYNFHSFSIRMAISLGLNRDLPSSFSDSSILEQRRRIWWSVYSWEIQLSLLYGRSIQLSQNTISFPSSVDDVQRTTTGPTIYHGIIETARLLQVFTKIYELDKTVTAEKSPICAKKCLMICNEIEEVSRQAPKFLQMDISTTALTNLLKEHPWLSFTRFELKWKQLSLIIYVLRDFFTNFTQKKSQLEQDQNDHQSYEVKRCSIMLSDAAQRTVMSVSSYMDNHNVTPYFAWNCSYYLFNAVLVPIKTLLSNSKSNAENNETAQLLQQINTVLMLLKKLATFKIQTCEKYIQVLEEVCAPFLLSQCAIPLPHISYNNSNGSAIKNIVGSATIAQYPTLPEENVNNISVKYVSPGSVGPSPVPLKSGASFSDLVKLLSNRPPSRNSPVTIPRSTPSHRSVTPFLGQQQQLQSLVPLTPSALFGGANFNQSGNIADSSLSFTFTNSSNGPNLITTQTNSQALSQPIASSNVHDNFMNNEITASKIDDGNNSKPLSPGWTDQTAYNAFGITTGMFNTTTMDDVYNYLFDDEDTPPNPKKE
Chain of Nuclear receptor subfamily 1 group I member 2 (Mus musculus) (O54915 whole entry, looked up, the tested form may be a part): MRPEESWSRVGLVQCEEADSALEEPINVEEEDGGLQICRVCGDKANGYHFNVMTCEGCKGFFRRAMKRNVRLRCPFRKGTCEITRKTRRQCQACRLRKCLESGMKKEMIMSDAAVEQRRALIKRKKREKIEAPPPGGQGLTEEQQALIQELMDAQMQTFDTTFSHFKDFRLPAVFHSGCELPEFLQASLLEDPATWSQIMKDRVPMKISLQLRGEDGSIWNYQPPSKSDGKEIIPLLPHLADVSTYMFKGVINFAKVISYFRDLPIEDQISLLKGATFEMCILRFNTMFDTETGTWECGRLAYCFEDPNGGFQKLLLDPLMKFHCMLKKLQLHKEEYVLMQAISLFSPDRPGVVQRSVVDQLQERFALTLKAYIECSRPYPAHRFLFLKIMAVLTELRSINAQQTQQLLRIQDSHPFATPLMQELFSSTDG
Chain of zebrafish Estrogen Receptor (ER1), esr1 (gene 259252) (P57717 whole entry, looked up, the tested form may be a part): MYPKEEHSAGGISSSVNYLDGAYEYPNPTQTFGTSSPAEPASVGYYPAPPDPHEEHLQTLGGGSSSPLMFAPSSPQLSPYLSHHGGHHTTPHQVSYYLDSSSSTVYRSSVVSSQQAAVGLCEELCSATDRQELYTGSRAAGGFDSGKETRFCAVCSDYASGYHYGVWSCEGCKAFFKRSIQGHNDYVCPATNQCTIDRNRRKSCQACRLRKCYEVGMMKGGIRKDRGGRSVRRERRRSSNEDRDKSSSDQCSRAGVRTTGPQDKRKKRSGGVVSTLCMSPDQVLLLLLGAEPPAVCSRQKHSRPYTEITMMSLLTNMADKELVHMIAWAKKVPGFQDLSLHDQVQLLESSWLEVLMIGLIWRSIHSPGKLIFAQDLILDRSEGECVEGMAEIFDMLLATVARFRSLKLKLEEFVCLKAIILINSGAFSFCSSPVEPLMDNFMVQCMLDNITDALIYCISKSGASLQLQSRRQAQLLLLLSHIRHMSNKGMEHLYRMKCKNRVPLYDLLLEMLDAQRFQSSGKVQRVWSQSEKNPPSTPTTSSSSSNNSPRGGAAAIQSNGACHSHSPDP
Chain of Estrogen receptor beta (Homo sapiens) (Q92731 whole entry, looked up, the tested form may be a part): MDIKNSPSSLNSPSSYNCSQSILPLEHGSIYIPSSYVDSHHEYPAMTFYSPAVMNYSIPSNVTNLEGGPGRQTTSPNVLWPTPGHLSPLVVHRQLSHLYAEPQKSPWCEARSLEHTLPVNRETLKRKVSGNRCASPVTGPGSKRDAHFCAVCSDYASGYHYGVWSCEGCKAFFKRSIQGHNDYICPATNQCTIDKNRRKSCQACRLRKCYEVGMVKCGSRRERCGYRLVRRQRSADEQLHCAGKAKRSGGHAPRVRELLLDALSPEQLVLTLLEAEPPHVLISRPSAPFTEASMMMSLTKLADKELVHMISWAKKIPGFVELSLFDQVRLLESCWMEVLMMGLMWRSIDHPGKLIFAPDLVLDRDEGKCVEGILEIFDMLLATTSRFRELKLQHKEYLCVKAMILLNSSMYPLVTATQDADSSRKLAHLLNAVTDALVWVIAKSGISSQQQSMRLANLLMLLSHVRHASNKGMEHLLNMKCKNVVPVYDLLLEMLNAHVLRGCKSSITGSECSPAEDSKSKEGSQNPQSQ

Turning to `C#C[C@]1(O)CC[C@H]2[C@@H]3CCc4cc(O)ccc4[C@H]3CC[C@@]21C`, the result in assay [1], in [2] and in assay [8] was inactive. Also, the AC50 in [3] was 0.0694 nM (active); in assay [4], 2.55 nM (active); in [5], 4.88e-05 µM (active); in assay [6], 0.000204 µM (active); in [7] it was 1.35 nM (active).

Consider `O=c1cc(-c2ccc(O)cc2)oc2cc(O)cc(O)c12`, for which the AC50 was 1510 nM (active) in assay [3]; 2.58 µM (active) and 764 nM (active) in [4]; 1.67 µM (active) and 768 nM (active) in [9]; 1.1 µM (active) and 677 nM (active) in [5]; 767 nM (active) in [10]; 1.69 µM (active) and 1.07 µM (active) in [6]. For the same compound, the AC50 in assay [7] is 3.85 µM (active) and 215 nM (active); in assay [8] it was 27.8 µM (active) and 12.8 µM (active); in assay [11] it was 27.5 µM (active) and 16.2 µM (active); in assay [12] it was 26.9 µM (active). Further, the call in assay [3] and in [10] was inactive.

As to `CC/C(=C(\c1ccccc1)c1ccc(OCCN(C)C)cc1)c1ccccc1`, the AC50 in assay [1] is 26.1 µM (active). For the same compound, the result in assay [2], in assay [5], in assay [10], in assay [13] and in assay [12] was inactive.

For the compound `CCCCCCCCOC(=O)c1ccc(O)cc1`, the outcome in [2], in assay [14], in assay [16], in assay [4], in assay [17] and in assay [19] was inactive. In addition, the outcome in assay [12] was inactive. Besides, the AC50 was 17.1 µM (active) and 1.5 µM (active) in assay [3]; 49.4 µM (active) in assay [15]; 33.4 µM (active) in [16]; 18 µM (active) and 788 nM (active) in assay [9]; 11 µM (active) and 3.51 µM (active) in assay [5]; 33.4 µM (active) in assay [17]. Moreover, the AC50 in assay [10] was 20.9 µM (active) and 2.94 µM (active); in assay [6] it was 14.9 µM (active) and 2.94 µM (active); in [18], 33.4 µM (active); in [20] it was 21.2 µM (active) and 3.19 µM (active); in [7] it was 9.18 µM (active) and 803 nM (active).

On to `CC(C)(C)c1ccc(S)cc1`, for which the compound was classed as inactive in [2], in assay [3], in [15], in [16], in [4] and in assay [9]. Moreover, the outcome in assay [17], in [10], in assay [20], in assay [8], in assay [11] and in [12] was inactive. Further, the values for the AC50 in [5], in assay [6] and in assay [8] were 100 µM (active), 179 µM (active) and 3.68 µM (active), respectively.

As for `CCCCCC(=O)O[C@]1(C(C)=O)CC[C@H]2[C@@H]3CCC4=CC(=O)CC[C@]4(C)[C@H]3CC[C@@]21C`, the outcome in assay [2], in assay [15], in assay [4], in [10], in [7] and in assay [12] was inactive. For the same compound, the AC50 in assay [5] was 172 µM (active); in [6], 7.02 µM (active); in [8] it was 2.88 µM (active) and 2.34 µM (active); in assay [11], 7.63 µM (active) and 3.17 µM (active).

For orientation: AC50 means the midpoint of the concentration-response curve, whichever way the signal moves.

Values taken from PubChem BioAssay (EPA / NIEHS).
